Only some compounds are listed: those with a hit (about 2% of all), similar ones and a draw of the others.
PG9 Ab binder: PG9 antibody binding by small molecule; TR-FRET gp120-PG9 antibody binding; inhibition, % at 6.7 µM; 0.43% of 360,000 active; in the data active = inhibition above about 8.5%
VLA-4 inh: inhibition in a human VLA-4 binding assay; 0.2% of 330,000 active; inhibition, % (about 7 µM as worked out from the volumes in the protocol); VLA-4 expressing cells, ligand binding flow cytometry; P13612; in the data active = inhibition above about 50%
ABCB6 inh 2: blocks the human ABCB6 transporter; Q9NP58; K562-ABCB6 porphyrin accumulation, flow cytometry, 1 h; stronger effect = lower value; fluorescence ratio to DMSO, % at 10 µM; 0.19% of 360,000 active; AID 602162;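 active = fluorescence ratio to DMSO below 75%, the collection mean minus 3 SD; inconclusive = too few cells collected in the well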;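 also: signal is porphyrin accumulated inside mitochondria; lower ratio means ABCB6 inhibition with less porphyrin fluorescence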
Target sequence (Q9NP58 whole entry, looked up): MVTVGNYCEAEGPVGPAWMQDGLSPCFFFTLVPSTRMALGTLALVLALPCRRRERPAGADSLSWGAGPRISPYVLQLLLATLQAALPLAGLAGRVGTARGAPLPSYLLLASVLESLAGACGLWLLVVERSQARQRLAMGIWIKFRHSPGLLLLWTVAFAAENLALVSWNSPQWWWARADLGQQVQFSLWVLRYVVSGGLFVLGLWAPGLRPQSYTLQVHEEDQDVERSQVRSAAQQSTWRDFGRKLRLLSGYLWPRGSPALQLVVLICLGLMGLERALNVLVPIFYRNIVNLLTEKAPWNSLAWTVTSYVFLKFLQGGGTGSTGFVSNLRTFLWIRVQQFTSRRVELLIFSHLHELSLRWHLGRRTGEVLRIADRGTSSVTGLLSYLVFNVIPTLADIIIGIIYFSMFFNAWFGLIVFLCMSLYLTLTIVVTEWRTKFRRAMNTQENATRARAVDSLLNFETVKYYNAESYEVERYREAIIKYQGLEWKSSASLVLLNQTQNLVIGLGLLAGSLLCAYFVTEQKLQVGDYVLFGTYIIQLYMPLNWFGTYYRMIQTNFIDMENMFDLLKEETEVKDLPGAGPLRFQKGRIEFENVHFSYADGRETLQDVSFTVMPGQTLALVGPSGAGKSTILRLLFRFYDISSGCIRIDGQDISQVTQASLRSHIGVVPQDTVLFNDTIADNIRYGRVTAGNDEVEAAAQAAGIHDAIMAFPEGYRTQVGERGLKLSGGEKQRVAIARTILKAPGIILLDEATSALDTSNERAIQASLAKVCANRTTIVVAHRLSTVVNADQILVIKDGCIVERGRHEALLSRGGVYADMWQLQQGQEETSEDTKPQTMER
Rev-erbA mod: Rev-erb alpha (human) modulation | P20393 | Rev-erbα–FITC-DNA binding, fluorescence polarization, 90 min | activity, % at 10 µM | 0.79% of 370,000 active | AID 1259318;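 active = activity above about 14%, limit read from the data; passing the limit was not always enough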
Granule exo inh: lytic granule exocytosis inhibition; AID 651702; TALL-104 LAMP-1 surface exposure, flow cytometry; cells stimulated with thapsigargin and PMA; 0.66% of 360,000 active; inhibition, % at 10 µM;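 active = inhibition above about 55%, limit read from the data; inconclusive = no clear call, values can overlap the other calls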
Rev-erbA confirm: Rev-erb alpha (human) modulation, hit confirmation; activation, % at 25 µM; 61% of 3,000 active; shares compounds with Rev-erbA mod; Rev-erb alpha FITC-DNA binding, fluorescence polarization, 90 min; AID 1259319;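 active = activation at or above a set limit, or at least 3 SD above the negative control mean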
RORg counter: affects RORgamma DNA binding in a Rev-erb alpha counter-screen. shares compounds with Rev-erbA mod. purified RORgamma protein-FITC-DNA binding, fluorescence polarization. IC50, µM. 8% of 910 active. AID 1259320;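 active = Compounds whose fitted half-maximal concentration for disrupting protein-DNA binding is below 10 micromolar; the record names Rev-erb in its text, so the target is in doubt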
Each line names hits and unclear results; the compound was inactive in the other large screens (follow-up assays come after a bar, where shown).

O=C(CSc1nnc2scc(-c3ccccc3)n12)Nc1nsc(-c2ccccc2)n1	Rev-erbA mod 44 (no result: PG9 Ab binder) | Rev-erbA confirm 39 | RORg counter inactive
CCOc1ccc(/C(O)=C2/C(=O)C(=O)N(CCCn3ccnc3)C2c2cccs2)cc1Cl (configuration not stated)	Rev-erbA mod 48.2 | Rev-erbA confirm 46.6
Cc1ccc(S(=O)(=O)N2[C@@H](c3ccccc3)C(C(=O)O)=CC[C@H]2c2ccc3c(c2)OCO3)cc1	none
Cc1cccc(NC(=O)c2ccc3c(Cl)c4c(nc3c2)CCCC4)n1	Rev-erbA mod 24 | Rev-erbA confirm inactive
Cc1ccc(CN2CCCCC(NC(=O)c3c(F)cccc3F)C2=O)cc1 (configuration not stated)	none (no result: PG9 Ab binder, VLA-4 inh, ABCB6 inh 2, Granule exo inh)
O=C(NCc1ccccc1)C1C(c2ccc3c(c2)OCO3)=Nc2ccccc2N1C(=O)c1cccc2ccccc12 (configuration not stated)	Rev-erbA mod 16 (no result: VLA-4 inh, ABCB6 inh 2) | Rev-erbA confirm inactive
COc1cc(/C=N/NC(=O)CC2(C)OCCO2)cc(Br)c1O	Rev-erbA mod 71 | Rev-erbA confirm inactive
N#Cc1c(N)nc(SCC(=O)C23CC4CC(CC(C4)C2)C3)c(C#N)c1-c1ccc(Cl)cc1	Rev-erbA mod 81 | Rev-erbA confirm 44 | RORg counter inactive
CN(C)c1ccc(NS(=O)(=O)c2ccc(Cl)cc2)cc1	none
COc1ccc(CCNC(=O)CNC(=O)c2nn(-c3ccc(OC)c(OC)c3)c(=O)c3ccccc23)cc1OC	none
C#CCNC(=O)C[C@H]1C[C@@]2(C(=O)OC)C(=C[C@H](C3CCCC3)O[C@@H]2C)N(Cc2ccco2)C1=O	none (no result: PG9 Ab binder, VLA-4 inh, ABCB6 inh 2, Granule exo inh)
Cc1cc(C(F)(F)F)n(-c2nc(C(=O)NN)cs2)n1	none
CCc1ccc2nc(NC(=O)C3CCN(c4ncnc5sc(C)c(C)c45)CC3)sc2c1	Rev-erbA mod 21 | Rev-erbA confirm 19
Cc1ccc(-c2nc(-c3ccncc3)no2)cc1	none
CCCNC(=O)/C(C#N)=C1\N=C(NC(=O)c2cccs2)c2ccccc21	Rev-erbA mod 30 | Rev-erbA confirm 21
CCOC(=O)CC(=O)CSc1nc(N)c(C#N)c(-c2ccc(Cl)cc2)c1C#N	none
CCN1C(=O)CSC1=NC1C2CC3CC(C2)CC1C3 (configuration not stated)	Rev-erbA mod 42 | Rev-erbA confirm 48 | RORg counter inactive
N#Cc1ccccc1N1CCN(C(=O)C2CCN(c3ncnc4c3sc3cccc(F)c34)CC2)CC1	Rev-erbA mod 48.6 (no result: PG9 Ab binder, VLA-4 inh, ABCB6 inh 2, Granule exo inh) | Rev-erbA confirm 33.7 | RORg counter inactive
Cn1cc(C2N3CC4(C)CN2CC(C)(C3)C4=O)c2ccccc21 (configuration not stated)	Rev-erbA mod 17 | Rev-erbA confirm 18
CCc1cccc(NC(=O)C2CCN(c3ncnc4sc(C)c(C)c34)CC2)c1	none
O=C(CSc1nnc(-c2cccs2)o1)c1ccc2c(c1)OCO2	Rev-erbA mod 115 (no result: PG9 Ab binder, VLA-4 inh, ABCB6 inh 2, Granule exo inh) | Rev-erbA confirm 134 | RORg counter inactive
CCc1cc(-c2n[nH]c(C)c2-c2nc3ccccc3s2)c(O)cc1OCC(=O)NN	Rev-erbA mod 13 | Rev-erbA confirm inactive
CCCC(=O)N=C1SC2CS(=O)(=O)CC2N1c1ccc(-c2nc3ccc(C)cc3s2)cc1 (configuration not stated)	Rev-erbA mod 38.3 | Rev-erbA confirm inactive
CC(C)=CCCC1=CC[C@H]2[C@@H](C1)C(C(C)C)=CC(=O)[C@@]2(C)O	none (no result: VLA-4 inh, ABCB6 inh 2, Granule exo inh)
COC1=C[C@H](C(=O)NCc2ccccn2)[C@@]2(C)Cc3ccccc3[C@H]2CC1=O	none (no result: PG9 Ab binder, VLA-4 inh, ABCB6 inh 2, Granule exo inh)
C[C@H]1CC2C([C@@H](O)C[C@@]3(C)C2CC[C@]3(O)C(=O)COC(=O)CCC(=O)O)[C@@]2(C)C=CC(=O)C=C12 (some centres not stated)	none (no result: PG9 Ab binder, VLA-4 inh, ABCB6 inh 2, Granule exo inh)
COc1ccccc1C(=O)Nc1nnc(S(=O)(=O)N2CCN(c3ccc(F)cc3)CC2)s1	Rev-erbA mod 17.6 | Rev-erbA confirm inactive
CCCCCC(=O)N/N=C/c1cc(Br)c(O)c(OC)c1	none
CCOc1ncccc1C(=O)Nc1cc(S(=O)(=O)N2CCOCC2)ccc1OCC(F)(F)F	Rev-erbA mod 31 | Rev-erbA confirm 15
COc1cccc(OC)c1C(=O)NC(=S)Nc1cc(-c2nc3ccccc3[nH]2)ccc1Cl	Rev-erbA mod 26 | Rev-erbA confirm 24
COc1cccc(-c2nnc3sc(-c4ccco4)nn23)c1	none
Cc1ccc2[nH]c(=O)c(N3CCOCC3)c(-c3ccccc3)c2c1	Rev-erbA mod 28.4 | Rev-erbA confirm inactive
CCC(C)(C)C(=O)N1CCc2cc(S(=O)(=O)N(C)Cc3ccco3)ccc21	none (no result: PG9 Ab binder, VLA-4 inh, ABCB6 inh 2, Granule exo inh)
COCCN1Cc2cc(C(=O)OC)c3c(c2C1=O)c1cc(OC)ccc1n3S(=O)(=O)c1ccc(F)cc1	none (no result: VLA-4 inh, ABCB6 inh 2, Granule exo inh)
CC1(C)Cc2c(sc3c2c(N)nc(=S)n3Cc2ccc(Br)cc2)CO1	Rev-erbA mod 135 | Rev-erbA confirm 95 | RORg counter inactive
COC(=O)c1cc(-c2cc(Cl)ccc2OC)c(=O)n2c1CCC2	none (no result: PG9 Ab binder, VLA-4 inh, ABCB6 inh 2, Granule exo inh)
CCOC(=O)C1CN(S(=O)(=O)c2ccccc2)C1	none
COc1cc(OC)cc(-c2oc(=O)c3cc(OC)c(OC)cc3c2C#CCCCO)c1	Rev-erbA mod 31.7 | Rev-erbA confirm inactive
CCOc1ccc(NC(=O)CN(C)C(=O)c2ccc(COc3ccccc3)cc2)cc1OCC	none
Cc1cc(C)c2c(C)c(C(=O)NCc3ccc(S(N)(=O)=O)cc3)oc2c1	Rev-erbA mod 28 | Rev-erbA confirm 20
COC(=O)[C@@]12CCCCC3=C1N(CCC3)C(=O)[C@H]2CC(=O)NCCCN1CCCC1=O	none (no result: PG9 Ab binder, VLA-4 inh, ABCB6 inh 2, Granule exo inh)
COc1cccc(-c2nc(CS(=O)(=O)CC(=O)Nc3cccc(C)c3C)c(C)o2)c1	Rev-erbA mod 19 | Rev-erbA confirm inactive
COC(=O)[C@]12C[C@H](CC(=O)NCC34CC5CC(CC(C5)C3)C4)C(=O)N(Cc3ccco3)C1=C[C@H](COCc1ccccc1)O[C@@H]2C	none (no result: PG9 Ab binder, VLA-4 inh, ABCB6 inh 2, Granule exo inh)
CC(c1nc2ccccc2[nH]1)n1c(=O)c(-c2cccs2)nc2ccccc21 (configuration not stated)	Rev-erbA mod 30 (no result: VLA-4 inh, ABCB6 inh 2) | Rev-erbA confirm 18
COC(=O)c1sccc1NC(=O)C12CC3CC(CC(C3)C1)C2	Rev-erbA mod 25 | Rev-erbA confirm 22
COC(=O)c1ccc2nc(NC(=O)CN3C(=O)CCC3=O)sc2c1	none

Compound activity from PubChem BioAssay.
